The whole screen tested about 6,700 compounds, of which fewer than 10 were called active.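 Rule for the calls: active = mean percent activation across replicates above the confirmation screen cutoff of 4.91%; inactive = the rest.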 These entries were drawn from the full list.
molecular target: G-protein coupled receptor 151 (Homo sapiens) (UniProt Q8TDV0); experiment: GPR151 activators, triplicate retest, confirmation, cell-based, PathHunter beta-arrestin, luminescence (AID 1508609); settings: GPR151 PathHunter beta-arrestin cells, 90 min, at 11.2 µM, hits give high values, % of EA-reagent control over plate median
Sequence (Q8TDV0 whole entry, looked up): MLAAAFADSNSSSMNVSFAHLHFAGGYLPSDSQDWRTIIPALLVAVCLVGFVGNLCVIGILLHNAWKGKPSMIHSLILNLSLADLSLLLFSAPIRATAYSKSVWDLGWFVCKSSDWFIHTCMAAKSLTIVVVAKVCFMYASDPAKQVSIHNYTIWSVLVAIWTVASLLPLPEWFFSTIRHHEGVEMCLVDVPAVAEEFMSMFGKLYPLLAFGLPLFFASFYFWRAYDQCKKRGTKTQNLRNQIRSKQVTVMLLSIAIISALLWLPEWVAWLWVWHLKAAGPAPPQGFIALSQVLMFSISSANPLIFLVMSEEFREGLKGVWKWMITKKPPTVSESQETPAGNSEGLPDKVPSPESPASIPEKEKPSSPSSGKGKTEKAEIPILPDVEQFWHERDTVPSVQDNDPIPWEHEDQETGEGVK

Question: With `CC(=O)NC(CC(=O)O)c1ccc(F)cc1` (stereo unspecified) as the compound, how does the activation read?
Answer: 0.27% (inactive)

Question: For `CC(=O)c1c(C)[nH]c(C(=O)N2CCN(c3ccc(Cl)cc3)CC2)c1C`, which activation is on record?
Answer: -0.42% (inactive)

Question: With `CC(=O)Oc1cccc(N2C(=O)C3C4c5ccccc5C(C)(c5ccccc54)C3C2=O)c1` (stereo unspecified) as the compound, how does the activation read?
Answer: -0.54% (inactive)

Question: How did the activation turn out when `O=C(CC1C(=O)NCCN1Cc1ccc2ccccc2c1)NCCCn1cccn1` (stereo unspecified) was run?
Answer: 0.42% (inactive)

Question: Which activation does the source give for `CC(=O)Oc1cc2c(C(=O)NCCN3CCOCC3)c(C)oc2c2ccccc12` here?
Answer: -0.37% (inactive)

Question: How did the activation turn out when `CCOc1ccc(NC(=O)COc2cccc(C)c2C)cc1` was run?
Answer: 0.66% (inactive)

Question: How did the activation turn out when `Cc1cc2c(cc1S(=O)(=O)CCC(=O)Nc1ccccc1Cl)OCC(=O)N2` was run?
Answer: 0.39% (inactive)

Question: `O=C(CC12CC3CC(CC(C3)C1)C2)Nc1ccc2oc(=O)ccc2c1` was tested. Which activation did it give?
Answer: -0.22% (inactive)

Question: How did the activation turn out when `CCOc1cc(C2C3=C(CCCC3=O)NC3=C2C(=O)CCC3)cc(Br)c1OCC` was run?
Answer: 0.37% (inactive)

Question: With `COc1ccc([N+](=O)[O-])cc1NC(=O)C1CC(Cl)=CCC1C(=O)O` (stereo unspecified) as the compound, how does the activation read?
Answer: 0.92% (inactive)

Question: Which activation does the source give for `Brc1cnc(NC2CCCCC2)nc1` here?
Answer: 1.03% (inactive)

Question: `COc1cc(-c2coc3cc(O[C@@H]4O[C@H](CO)[C@@H](O)[C@H](O)[C@H]4O)c(OC)c(O)c3c2=O)cc(O)c1OC` was tested. Which activation did it give?
Answer: -0.2% (inactive)

Question: Which activation does the source give for `COc1ccc(OC)c(S(=O)(=O)Oc2ccc(Cl)c3cccnc23)c1` here?
Answer: 0.21% (inactive)

Question: How did the activation turn out when `O=C(NCCO)c1cnc(NC2CCN(Cc3ccccc3)CC2)s1` was run?
Answer: 0.92% (inactive)

Question: For `COc1ccc(C=O)cc1OCc1ccc(F)cc1`, which activation is on record?
Answer: -0.07% (inactive)

Question: For `C=C(C)CSc1nc2sc3c(c2c(=O)n1-c1ccc(OC)cc1)CC(C)(C)OC3`, which activation is on record?
Answer: 0.13% (inactive)

Question: Which activation does the source give for `COC(=O)C1=CN(Cc2ccc(Cl)cc2)C=C(C(=O)OC)C1c1cc(OC)c(O)c(OC)c1` here?
Answer: 0.02% (inactive)

Question: For `Nc1nc(NC(=O)/C=C/c2ccc(F)cc2)nn1-c1ccccc1`, which activation is on record?
Answer: 0.79% (inactive)

Question: For `COCCNc1nc2nonc2nc1N(C)Cc1ccncc1C`, which activation is on record?
Answer: 1.1% (inactive)

Question: Which activation does the source give for `CC(C)N1CCc2c(sc(NC(=O)Cc3ccccc3)c2C#N)C1` here?
Answer: 0.16% (inactive)

Question: Which activation does the source give for `CC(C)c1ccc(CN[C@H]2C[C@H]3C(=O)N[C@@H](COCc4ccccc4)C(=O)N3C2)cc1` here?
Answer: 0.67% (inactive)

Question: Which activation does the source give for `CC(C)n1c(Nc2ccc3ncccc3c2)nc2c(NC3CC3)ncnc21` here?
Answer: -0.12% (inactive)

Question: For `Cc1ccc(/C=C2/C(=O)NC(=O)N(c3ccccc3)C2=O)cc1[N+](=O)[O-]`, which activation is on record?
Answer: 0% (inactive)

Question: Which activation does the source give for `CN(C)c1cccc(Nc2cc(C(=O)Nc3ccc(N4CCOCC4)cc3)ccn2)c1` here?
Answer: -1.31% (inactive)

Question: How did the activation turn out when `O=C(Nc1ccc(N2CCCC2=O)cc1)c1cncc(Br)c1` was run?
Answer: 0.8% (inactive)

Question: Which activation does the source give for `COc1cc(Nc2ccnc(Nc3ccc(N4CCOCC4)cc3)n2)cc(OC)c1OC` here?
Answer: 3.41% (inactive)

Question: Which activation does the source give for `COc1ccc(COC(=O)NNC(=O)c2cccc(Cl)c2)cc1` here?
Answer: -0.17% (inactive)

Question: How did the activation turn out when `CCOC(=O)C(C(=O)c1ccccc1)C1(O)C(=O)c2ccccc2C1=O` (stereo unspecified) was run?
Answer: -0.37% (inactive)

Question: With `CCC(CC)C(=O)N1CCN(Cc2nc3sc(C)c(C)c3c(=O)[nH]2)CC1` as the compound, how does the activation read?
Answer: 0.36% (inactive)

Question: Which activation does the source give for `CCC(=O)Nc1cc(C(=O)O)ccc1C` here?
Answer: 0.34% (inactive)

Question: For `CCOC(=O)c1[nH]c2ccc(OC)cc2c1NC(=O)CN(C)C`, which activation is on record?
Answer: 0.64% (inactive)

Question: With `COc1ccc(C2=NN(C(=O)c3cc(OC)c(OC)c(OC)c3)C(c3ccc(Cl)cc3)C2)cc1OC` (stereo unspecified) as the compound, how does the activation read?
Answer: 0.2% (inactive)

Question: For `Cc1ccc(N2C(=O)CC(NCCN3CCOCC3)C2=O)cc1` (stereo unspecified), which activation is on record?
Answer: 0.27% (inactive)

Question: How did the activation turn out when `c1cncc(Nc2nc(NC3CC3)c3ncn(C4CCCCC4)c3n2)c1` was run?
Answer: -0.06% (inactive)

Question: How did the activation turn out when `CCCCOC(=O)C1=C(C)NC2=C(C(=O)CCC2)C1c1cccc([N+](=O)[O-])c1` (stereo unspecified) was run?
Answer: -0.99% (inactive)

Question: With `CC(=O)Nc1ccc(NC(=O)c2ccc3nc(Br)sc3c2)cc1` as the compound, how does the activation read?
Answer: -0.12% (inactive)

Question: With `O=C(COc1ccc([N+](=O)[O-])cc1)Nc1ccc2oc(-c3cccc(F)c3)nc2c1` as the compound, how does the activation read?
Answer: 0.23% (inactive)

Question: How did the activation turn out when `COCC(=O)Nc1c(I)c(C(=O)NCC(O)CO)c(I)c(C(=O)N(C)CC(O)CO)c1I` (stereo unspecified) was run?
Answer: -0.27% (inactive)

Question: How did the activation turn out when `CCN(CC)C(=O)C1CCCN(c2ncc(C)c(NCc3cccc(C(F)(F)F)c3)n2)C1` (stereo unspecified) was run?
Answer: 1.13% (inactive)

Question: Which activation does the source give for `COc1ccc2nc(/C(C#N)=C\c3cc4c(cc3OC)OCO4)[nH]c2c1` here?
Answer: 0.91% (inactive)

Question: How did the activation turn out when `Cc1cc(Nc2ccc(F)cc2)n2cnnc2n1` was run?
Answer: 1.15% (inactive)

Question: Which activation does the source give for `CN(Cc1ccccc1)C(=O)c1nc2ccc(-c3cn[nH]c3)cc2s1` here?
Answer: 0.57% (inactive)

Question: Which activation does the source give for `O=C(/C=C/c1ccccc1)c1ccccc1O` here?
Answer: -0.11% (inactive)

Question: Which activation does the source give for `COC(=O)Cn1ncc2c3ccccc3n(Cc3cccc(Cl)c3)c2c1=O` here?
Answer: 0.15% (inactive)

Question: For `COc1ccc(CCNC(=S)NCc2cc(C)n(C)n2)cc1OC`, which activation is on record?
Answer: -0.26% (inactive)

Question: `O=C1/C(=C\c2ccccc2)C(N2CCOCC2)=NN1c1ccc([N+](=O)[O-])cc1` was tested. Which activation did it give?
Answer: 0.23% (inactive)

Question: With `CC12CCC(C(=O)NC3CCCCC3)(OC1=O)C2(C)C` (stereo unspecified) as the compound, how does the activation read?
Answer: 0.51% (inactive)

Question: With `CN(Cc1nc(-c2ccc3c(c2)OCO3)no1)C1CCCc2ccccc21` (stereo unspecified) as the compound, how does the activation read?
Answer: 0.68% (inactive)

Question: `COc1ccc(-c2noc(-c3ccccc3Cl)n2)cc1` was tested. Which activation did it give?
Answer: -0.15% (inactive)

Question: `Cc1ccc2c(c1)N(CC(=O)N1CCC(C)CC1)C(=O)c1cccnc1O2` was tested. Which activation did it give?
Answer: 0.11% (inactive)

Question: How did the activation turn out when `CC(/C=N\NC(=O)CSc1nc(C)cc(C)n1)=C\c1ccccc1` was run?
Answer: -1.7% (inactive)
